Results reported in PubChem BioAssay AID463173 (ICCB-Longwood Screening Facility, Harvard Medical School, 2010).
In all, about 52,000 compounds went through this assay and about 1,700 (3.3%) were called active. The list comes from a sample in which actives are over-represented; it also holds similar structures and randomly drawn compounds. A number with no mark means an inactive call. Cut-off read from the data, not from the text of the source: active = survival mostly below about 52% (no sharp cut-off); inactive = mostly above about 56%.

Tested on: Wild type
Experiment: growth inhibition of S. aureus wild type versus tarO mutant, primary screen, teichoic acid synthesis inhibitors, RN4220, OD600 (AID 463173)
Settings: S. aureus RN4220 wild type/DeltatarO growth, OD600, 18 h, active compounds read low, screened at 18.75 µg/mL (by protocol)

SMILES	survival
CC(C)c1nnc(NC(=O)c2nc(SCc3ccc(F)cc3)ncc2Cl)s1	58%
Cc1ccc(OCCCC(=O)Nc2sc3c(c2C(N)=O)CCC(C)C3)cc1 (stereo not drawn)	148%
CCN(C(=O)c1sc2cc(OC)ccc2c1Cl)c1ccccc1	-9% (active)
COc1cccc(-c2cc(C(=O)NCc3ccccc3)no2)c1	85%
Cc1ccc(CSc2nc3ccsc3c(=O)n2CCC(C)C)cc1	-6% (active)
Cc1cc(Br)cc2c1N(Cc1ccccc1OC(C)C)C(=O)C2=O	26% (active)
Cc1ccc(CNC(=O)CCCCCn2c(=O)c3sccc3n(CC(=O)N(C)c3ccccc3)c2=O)cc1	83%
CSc1ccc(/C=C(\C#N)C(=O)NC2CCCCC2)cc1	95%
Cc1ccc(-c2nnc(SCC(=O)N3CCCc4ccccc43)o2)cc1	65%
COc1ccc(CC(=O)NCCc2csc3nc(-c4ccccc4F)nn23)cc1	55%
Cc1ccccc1NC(=O)c1c(NC(=O)C(F)(F)F)sc2c1CCCCC2	1% (active)
O=C(CCc1ccccc1)Nc1nnc(CCN2CCCCC2)s1	97%
COc1ccc(CCNC(=O)CCCn2c(SCC(N)=O)nc3cc4c(cc3c2=O)OCO4)cc1OC	81%
CCOc1cccc2sc(NC(=O)CS(=O)(=O)c3ccc(C)cc3)nc12	72%
CCOc1ccc(NC(=O)c2sc3nc4c(c(-c5ccc(OC)cc5)c3c2N)C(=O)CC(C)(C)C4)cc1	69%
Cc1cccc(C(=O)Nc2ccc(-c3nc4cc(C(C)C)ccc4o3)cc2)c1	47%
OCCNc1nc2ccccc2n1CCOc1ccccc1	115%
CCCCN(CC)CCNC(=O)c1cc2c(-c3ccc(Cl)cc3)nn(C)c2s1	5% (active)
COc1ccc(NC(=O)c2ccco2)cc1NC(=O)C(C)Oc1ccc(Cl)cc1Cl (stereo not drawn)	6% (active)
Cc1noc(-c2ccc(-c3noc(-c4ccc(F)cc4)n3)cc2)n1	64%
Cc1cccn2c(=O)c3cc(C(=O)NC(C)C)n(C)c3nc12	82%
COc1ccccc1C(=O)Nc1c(C(=O)N2CCN(c3ccc(F)cc3)CC2)oc2ccccc12	-2% (active)
Cc1ccc(C)c(N2CCN(C(=O)C3CCN(c4nc(-c5ccc(C(C)C)cc5)no4)CC3)CC2)c1	87%
Cc1ccc(Cn2cnc3nc4c(cc3c2=O)CC(C)CC4)cc1 (stereo not drawn)	-3% (active)

SMILES	survival
Cc1cccc(Nc2nc3nonc3nc2N/N=C\c2cccs2)c1C	96%
CCC1CCCCN1CCCNC(=O)c1ccc2c(c1)sc1nc(-c3ccc(F)cc3)cn12 (stereo not drawn)	6% (active)
CC(C)c1ccc(C2c3c(-c4ccccc4O)n[nH]c3C(=O)N2Cc2ccncc2)cc1 (stereo not drawn)	106%
Cc1ccc(CN2COc3c(Cl)cc4c(-c5ccccc5)cc(=O)oc4c3C2)cc1	87%
CCC(C)NC(=O)C1CCN(C(=O)c2ccc(-n3ccc4ccccc43)s2)CC1 (stereo not drawn)	55%
Cc1ccc2c(c1)N(C(=O)c1ccc(F)cc1)C(C)(C)CC2(C)c1ccccc1 (stereo not drawn)	43%
CCC(C)c1ccc(OCC(=O)Nc2ccc(-c3nc4ncccc4o3)cc2)cc1 (stereo not drawn)	60%
Cc1cc(C)n2nc(SCC(=O)Nc3cccc(C(F)(F)F)c3)nc2n1	56%
Cc1ccc(NC(=O)NC(C)c2c(-n3cccc3)sc(C)c2C)cc1F (stereo not drawn)	74%
CCCCN(CC)CCNC(=O)c1c(C)oc2ncnc(N3CCOCC3)c12	76%
CC(C)c1ccc(Nc2c(-c3ccccc3O)nc3cnccn23)cc1	61%
CCN(CC)CC(=O)Nc1nc2ccc(OC)cc2s1	103%
CCNC(=S)N1CCC(n2cnc3ccccc32)CC1	98%
Nc1ccc(-c2nc3c(Cl)cccc3[nH]2)cc1	125%
CN(C)c1ccc(CNC(=O)CCCN2C(=O)CCn3nc(-c4cn(C)c5ccccc45)cc32)cc1	-1% (active)
CCOC(=O)c1cc(-c2ccccc2)n(CCC(=O)NCCc2cccc(C)c2)c1C	49%
CCc1ccc(NC(=O)C(=O)NCC(c2cccnc2)N2CCN(C)CC2)cc1 (stereo not drawn)	111%
Cc1ccc(-c2nn3c(-c4ccc(C)cc4)nnc3c3ccccc23)cc1	20% (active)
CC(C)S(=O)(=O)c1oc(-c2ccc(F)cc2)nc1S(=O)(=O)c1ccccc1	23%
CC1CCN(S(=O)(=O)c2ccc3c(ccc(=O)n3CC(=O)NCc3ccccc3)c2)CC1	22%
Cc1cccc(-c2nc3c4ccccc4nc(NCc4ccccc4Cl)n3n2)c1	163%
CCc1ccc(N2CCn3c2nc2c3c(=O)n(C/C=C/c3ccccc3)c(=O)n2C)cc1	79%
Cc1cccc(N2CCN(C(c3ccccc3)c3nnc(-c4ccccc4Cl)o3)CC2)c1C (stereo not drawn)	52%
CCOC(=O)c1c(NC(=O)COc2cccc(C)c2C)sc(C(C)=O)c1C	130%

SMILES	survival
O=C(Cn1c(=O)oc2ccccc21)NCc1cccc(Cl)c1	78%
Cc1ccc(NC(=O)Cc2c(C(=O)O)c(C)cn2C)cc1Cl	87%
COc1cccc(NC(=O)c2cnc(SCC(=O)N3CCCc4ccccc43)n(C)c2=O)c1	54%
CCOC(=O)c1c(-c2ccccc2)oc2ccc(NS(=O)(=O)c3ccc(C)cc3C)cc12	51%
O=C(CSc1nc2c([nH]c3ccccc32)c(=O)n1-c1ccccc1F)Nc1cccc(C(F)(F)F)c1	71%
CC(=O)c1ccc(NC(=O)C2CCN(S(=O)(=O)c3ccc4c(c3)CCCN4C(=O)C3CCC3)CC2)cc1	74%
CCc1ccc(NS(=O)(=O)c2ccc3[nH]cc(C(=O)NC4CCCC4)c(=O)c3c2)cc1	9% (active)
COc1cc(NS(=O)(=O)c2ccc3[nH]c4c(c3c2)CCCC4)cc(OC)c1OC	129%
CCCOc1ccc(CC2C(=O)Nc3ccc(Br)cc32)cc1 (stereo not drawn)	-7% (active)
CC1=C(C(=O)Nc2ccccc2)C(c2ccccc2Cl)n2ncc(C(=O)Nc3cccc(C)c3)c2N1 (stereo not drawn)	72%
COc1ccc(Cn2c(=O)c3ccccc3n3c(-c4cccc(OC)c4OC)nnc23)cc1	87%
CC(C(=O)NCc1ccccc1)n1ccc2cc(S(=O)(=O)N3CCCC3)ccc21 (stereo not drawn)	-3% (active)
CC(C)c1ccc(C2N=C(N)Nc3nc4ccccc4n32)cc1 (stereo not drawn)	93%
O=C(Nc1ccc(F)c(F)c1)C1CCCN1S(=O)(=O)c1cccc2nsnc12 (stereo not drawn)	77%
COc1ccc(-c2cc(C(=O)Oc3cccc(C)c3C)c3ccccc3n2)cc1	12% (active)
Cc1ccc(NC(=O)c2ccc(NC(=O)N3CCSc4ncccc43)cc2)c(C)c1	82%
CCN(CC)S(=O)(=O)c1ccc(C(=O)N2CC(=O)Nc3ccc(F)cc3C2c2ccccc2)cc1 (stereo not drawn)	81%
COc1ccc(N=Nc2c(N)n[nH]c2N)cc1	2% (active)
COc1ccccc1CNC(=O)Cn1ncn2c(cc3sccc32)c1=O	76%
COc1ccc(NC(=O)Cn2cc(S(=O)(=O)c3ccccc3)c(=O)c3cc4c(cc32)OCO4)cc1	79%
CCn1ccc2cc(S(=O)(=O)N3CCC(C(=O)NCC(C)c4ccccc4)CC3)ccc21 (stereo not drawn)	87%
COc1cc(OC)c(NC(=O)CC(c2cccs2)N2Cc3ccccc3C2=O)cc1Cl (stereo not drawn)	101%
O=C(NCCCN1CCN(c2ccc(F)cc2)CC1)c1cnn(-c2ccc(F)cc2)c1-n1cccc1	82%
CC(C)N(C(=O)Cn1cc(SCC(=O)Nc2ccccc2C(F)(F)F)c2ccccc21)C(C)C	105%

SMILES	survival
O=S(=O)(c1cccc(Cl)c1)c1nnn2c1nc(NC1CCCC1)c1sccc12	95%
Clc1ccc(NCc2nc3ccccc3n2CCOc2ccccc2)cc1	74%
COc1cccc(C2CC(=O)Nc3c2ccc(C)c3C)c1OC (stereo not drawn)	87%
COc1ccc(CCNC(=O)c2cc(=O)[nH]c3ccc(S(=O)(=O)N4CCCCC4C)cc23)cc1OC (stereo not drawn)	127%
CCOC(=O)c1cc(-c2ccccc2)n(-c2cccc(C(=O)Nc3ccc(OC)cc3)c2)c1C	77%
Cc1cccc(C)c1NCc1nnc(SCC(N)=O)n1-c1ccccc1	110%
CCOC(=O)c1c(NC(C)=O)c2c3c(sc2n1Cc1nc(-c2ccc(Cl)cc2)oc1C)CCCC3	81%
Cc1oc(-c2ccccc2)nc1Cn1c(=O)cc(-c2ccccc2)c2c(C)nn(C)c21	76%
CCC1CCc2c(sc(NC(=O)C3c4ccccc4Oc4ccccc43)c2C(=O)OC)C1 (stereo not drawn)	80%
Cc1ccc(CNC(=O)c2ccccc2NC(=O)c2nsc3ccccc23)cc1	75%
COc1ccc(-c2noc(-c3ccc(NCCc4ccccc4)c([N+](=O)[O-])c3)n2)cc1	84%
COC(=O)c1ccc(NC(=O)Cc2coc3cc(C)ccc23)cc1	106%
COc1ccc(Nc2c(-c3ccccn3)nc3ccc(Cl)cn23)cc1	96%
CCc1ccccc1N(CC)C(=O)c1c(C)oc2ncn(C)c(=O)c12	71%
COc1ccc(Cc2nnc(C(=O)NCCCN3CCN(c4ccccc4F)CC3)o2)cc1OC	87%
Cc1cccc(CSc2nc3c(c(=O)[nH]2)CCC3)c1	78%
CC(=O)Nc1c(C)nn(-c2ccccc2)c1N1CCC(C(=O)NCc2cccc(F)c2)CC1	1% (active)
Cc1cc(C)cc(-n2c(SCC(=O)N3CCc4ccccc43)nc3c([nH]c4ccccc43)c2=O)c1	14% (active)
CCOC(=O)N1CCc2c(sc(NCc3sccc3C)c2C(=O)Nc2cc(OC)ccc2OC)C1	65%
CCOc1ccc(-n2cc(-c3ccccc3)c3c(NCCc4ccccc4)ncnc32)cc1	74%
CCOc1ccccc1NC(=O)NC(CC)c1c(-n2cccc2)sc2c1CCN(C)C2 (stereo not drawn)	69%
